Experimental findings from ChEMBL document CHEMBL4513216, “Probing the Open Global Health Chemical Diversity Library for Multistage-Active Starting Points for Next-Generation Antimalarials” (ACS Infect Dis, 2020) are described below.

Hit rate of the full screen: of about 68,000 compounds, about 2,700 (4%) showed an effect of 50% or more. The list comes from a sample in which strong results are over-represented; it also holds similar structures and randomly drawn compounds.

The test system of this experiment is Plasmodium berghei. As to the kind of experiment: Screen against P. berghei liver stage (PbLuc), transformed with Luciferase, at 2uM. It counts as functional, HepG2. As to conditions: tested at 2 uM.
`CC(C)C(=O)NS(=O)(=O)c1ccc(F)c(C(F)(F)F)c1`: the INHIBITION is 18.82%.
On to `COc1ncc(NCc2cccc(C#N)c2)cc1C(N)=O`, for which the INHIBITION stood at -7.69%.
Take `COCC(=O)NCCn1ccc2c(OC)cccc21`: the INHIBITION was found to be 50.32%.
In the case of `COc1ccc(C[C@H]2CN(C(=O)c3cscn3)CC[C@@H]2OC)cc1`, the INHIBITION was -6.39%.
Then `Cc1cc(C)nc(NCc2cc3n(n2)CCCN(C(=O)C2CCC2)C3)n1`, with -4.53%; and `CCN1C(=O)C(c2ccccc2)CC12CCN(c1ncccn1)CC2` (centres undefined), with 30.4%; and `CC(C)n1cc(-n2cc3nc(N4CCOCC4)[nH]cc-3c2=O)cn1`, with 53.22%.
To `Cc1cc(NC(=O)CN2CCc3cnc(C)nc3C2)on1` belongs 42.11%; to `O=C(c1ccnnc1)N1C[C@@H]2COC[C@]2(COCC2CC2)C1`, -57.61%; to `CN1CCC(N(C)C[C@H]2CC[C@@H](Cc3cccc(O)c3)O2)CC1`, -66.38%.
Then `CN(C)CC(=O)N1C[C@H]2CCC[C@@]2(COc2ccccn2)C1`, with 19.44%; and `CCc1nc(C)c(CN2CCN(c3ncnc4scc(C)c34)CC2)[nH]1`, with -33.43%.
`Cc1nn(C)c(C)c1C1CCCN1Cc1cccc(OCC(N)=O)c1` (centres undefined): the INHIBITION is on record as 35.94%.
To `Cc1noc(C)c1CN(C)C(=O)c1ccc(C(N)=O)nc1` belongs 17.31%; to `Cc1cccc2nc(CN3CCCC3Cn3cncn3)cn12` (centres undefined), 78.28%; to `CC(c1ccc(-c2cnc(N)nc2)cc1)N1CCOCC1` (centres undefined), 41.78%.
To `CC(Cn1cccn1)NC(=O)NCCCN1CCCCCC1=O` (centres undefined) belongs 48.37%; to `CC(=O)N1C[C@H]2CC[C@@H](C1)N(S(=O)(=O)c1ccc(F)cc1Cl)C2`, -11.81%.
Regarding `CCc1nccn1C1CCCN(C(=O)c2ccc(OC)c(OC)c2)C1` (centres undefined), the INHIBITION was -14.17%.
Then `CCCn1nccc1C(=O)N1CCN(C2CCc3ccccc3C2)CC1` (centres undefined), with 57.85%; and `Cc1ccccc1-c1cncc(C2CCN(Cc3cnn(C)c3)CC2)n1`, with 18.22%.
For `Cc1ccccc1CN(CCN(C)C)Cc1ccccc1C(=O)O`, the INHIBITION was determined as 4.12%.
To `CN(C)CCN1CC2(CCN(C(=O)c3cnccn3)CC2)OC1=O` belongs -48.69%.
Then `NC(=O)CN1CCC(C(=O)NCCn2cc(Cl)cn2)CC1`, with -10.84%; and `Fc1cccnc1O[C@@H]1CN(Cc2ccccn2)[C@@H]2CCCO[C@@H]21`, with 66.64%; and `CCCN(CCOC)C(=O)c1cc(Cn2c(C)nc3ccccc32)[nH]n1`, with -8.53%.
To `COc1cccc(C(=O)NS(=O)(=O)c2cccc(C#N)c2)c1` belongs -49.9%.
For `CN(Cc1ccccc1-n1cccn1)c1nc(N)nc2c1CCNCC2`, the INHIBITION is 5.86%.
Then `O=c1[nH]c(N2CCCCC2)nc2c1CCN(Cc1cccnc1)C2`, with 43.23%; and `N#Cc1c(Cl)nsc1NCc1cccnc1OCC(F)(F)F`, with 5.94%; and `COc1cccc(CC(=O)N2CCc3ncnc(NCCO)c3CC2)c1`, with 52.98%.
For the compound `Cc1ccsc1C(=O)N1CC(C(=O)NCC2CC2)C2(CCOCC2)C1` (centres undefined), the INHIBITION came to 2.41%.
With `N#Cc1cccc(N2CC3(CCN(C(=O)c4ccnnc4)C3)CC2=O)c1` (centres undefined), the INHIBITION was found to be 25.24%.
For the compound `CCC(CNC(=O)c1nc(=O)[nH][nH]1)Oc1cccc(F)c1` (centres undefined), the INHIBITION came to 6.92%.
Then `CCn1cc(CNC(=O)c2nn(CC)cc2Br)cn1`, with -26.13%.
Regarding `CNC(=O)C1CCCCN1C(=O)c1sc(-c2ccc(C)o2)nc1C` (centres undefined), the INHIBITION is 16.73%.
Then `CCN1CCCN(C(=O)c2cnc(OC(C)C)c(Cl)c2)CC1`, with -16.16%; and `CCS(=O)(=O)CC(C)N(C)C(=O)NCCc1cccc(F)c1F` (centres undefined), with -4.09%; and `Cc1cnc(CNC(=O)[C@@]23CCO[C@@H]2CCN(C2CCCC2)C3)cn1`, with -7.71%.
To `COc1ccc(C(=O)NCCCNc2ncccn2)c(OC)c1` belongs 48.21%.
To `CC(C)N1[C@H](Cn2cncn2)C[C@@H]2CN(Cc3cccs3)CC[C@@H]21` belongs 13.25%; to `CC(C)NC(=O)N1C[C@@H]2C[C@H](C(=O)N3CCCC3)[C@H](C1)O2`, -17.24%; to `CN1C(=O)CCC12CCCN(C(=O)c1ccncc1F)C2` (centres undefined), -39.56%.
With `c1cnnc(N2CCCC2CNCc2nc(-c3cccs3)no2)c1` (centres undefined), the INHIBITION is listed as -8.75%.
Then `NC(=O)CN1CCCN(C(=O)Cc2ccc(F)cc2)CC1`, with 33.12%; and `Cc1nn(C)cc1CN1CCCC(n2c(=O)oc3ccc(Cl)cc32)C1` (centres undefined), with 13.17%.
With `Cc1nc2c(C)cccc2cc1C(=O)N1CCC2(CC1)NCCNC2=O`, the INHIBITION stood at 71.07%.
With `O[C@H]1CCN(CC2CC2)[C@H]1Cc1ccncc1`, the INHIBITION is given as 55.7%.
To `Cc1ccc(S(=O)(=O)N[C@H](CO)C(C)C)cc1N(C)C` belongs -94.5%.
Then `Cc1ccc(-c2nc(C(=O)NCC3CCOC3)cs2)cc1` (centres undefined), with 49.9%.
Then `CCc1cc(CN2C[C@@H]3CC[C@H]2CN(C2Cc4ccccc4C2)C3)on1`, with 36.79%; and `CC(=O)c1cccc(NS(=O)(=O)c2cc(C)c(C(=O)O)s2)c1`, with -18.41%; and `CC(C)Cn1cncc1-c1nc2c([nH]1)CC(C)(C)CNC2=O`, with -54.78%.
Turning to `CCc1c(C)nc2ccccc2c1N1CCC(NC(C)=O)CC1`, the INHIBITION came to 50.59%.
To `CCc1nc(CN2CCOC(Cn3cncn3)C2)no1` (centres undefined) belongs 55.7%.
Then `O=C1N(CCc2ccccc2)CCCC12CCN(C(CO)CO)C2` (centres undefined), with 57.92%; and `Cn1cc(CN2CCc3c(CNC(=O)C4CC4)cncc3C2)cn1`, with -5.13%.
Then `Cc1nc(O)c2nnn(C[C@H]3CCCN3C(=O)c3ccccc3F)c2n1`, with 33.64%; and `Cc1c(CN2CC[C@@H](N3CCC(O)CC3)[C@H](O)C2)[nH]c2ccc(Cl)cc12`, with -31.36%; and `CSCC(=O)N1CCCC(n2ccnc2C(C)C)C1` (centres undefined), with -47.97%.
For `Cc1n[nH]c(C)c1NC(=O)C1CCCN(C(=O)NCC(C)C)C1` (centres undefined), the INHIBITION turned out to be 52.95%.
As to `O=C1NCCN(CC2CCCCC2)C1CC(=O)N1CCc2n[nH]cc2C1` (centres undefined), the INHIBITION stood at 5.17%.
Then `CC(C)[C@H](Nc1nc(C2CCCC2)nc2c1cnn2C)C(N)=O`, with 23.16%; and `Cc1ccnc(NC(=O)c2ccc(Cl)o2)c1`, with 5.48%; and `Cc1cccc(CN2CCCC23CCNC3)n1` (centres undefined), with 63.89%.
In the case of `O=C(O)c1nnn(-c2ccccc2F)c1-c1ccncc1`, the INHIBITION is reported as 37.61%.
Then `CC(C)=CCN1CCN(C(=O)COc2ccccc2)[C@H]2CS(=O)(=O)C[C@H]21`, with 41.68%; and `CN(Cc1ccc2c(c1)OCO2)C(=O)NCCc1cnn(C)c1`, with -0.12%.
To `CC(NCC1CCN(CCO)CC1)c1cccnc1` (centres undefined) belongs -4.09%; to `O=C(NS(=O)(=O)c1ccccc1C(F)(F)F)c1cccc2c1OCCO2`, 37.69%; to `CSCc1nc(CCNC(=O)C(N)c2c(C)n[nH]c2C)cs1` (centres undefined), -4.29%.
In the case of `COCCCNC(=O)CN(C)C(=O)c1cc(C)ccc1N(C)C(C)C`, the INHIBITION is listed as -61.5%.
Turning to `CN(CCn1nc2ccccn2c1=O)CC(=O)N1CCCC1`, the INHIBITION is 17.19%.
Then `Cc1ccc(C(=O)CCC(=O)N2CCC(c3nncn3C)CC2)cc1`, with 54.85%; and `CS(=O)(=O)NCCN1CCCC1c1ccc(Cl)cc1` (centres undefined), with 8.42%.
For the compound `Cc1n[nH]c(=O)c2c(NC(=O)CN3CCC(O)CC3)oc(C)c12`, the INHIBITION was 5.72%.
Consider `Cc1ccc(C(=O)N2CCN(C)C3(CCC(=O)N(C)CC3)C2)c(F)c1` (centres undefined), for which the INHIBITION is 18.22%.
Then `CO[C@H]1CN(C(=O)c2cc3ccccc3[nH]2)CC[C@H]1N`, with 13.24%; and `CN(C)c1nc2c(c(=O)[nH]1)CCN(C(=O)c1cccc3nccnc13)C2`, with -16.93%; and `CCO[C@@H]1CO[C@@]2(CCCN(S(=O)(=O)c3cccnc3)C2)C1`, with 27.16%.
To `CC(C)=CCN1CCN(C(=O)CSc2ccccn2)[C@H]2CS(=O)(=O)C[C@H]21` belongs 64.9%; to `CC(=O)N1CCCC2(CCN(c3nncs3)C2)C1` (centres undefined), 19.58%.
On to `Cc1nnc(N2CCOC(Cn3cccn3)C2)c(C#N)c1C` (centres undefined), for which the INHIBITION was 8.7%.
Then `COc1cc(S(=O)(=O)N2CCc3ccccc32)cc(C(=O)O)c1OC`, with 12.65%; and `Cc1cnn(CCC(=O)N2CCN(C(=O)C(C)C)[C@@H]3CS(=O)(=O)C[C@@H]32)c1`, with 34.52%; and `Brc1ccc(NCc2ccc(Cn3ccnc3)cc2)nc1`, with 74.17%.
To `COC1COC2(CCN(Cc3ccccc3C)CC2)C1` (centres undefined) belongs 27.65%; to `COc1ncc(C(=O)NCc2ccc(Br)cc2)cn1`, 18.8%; to `Cn1ccnc1CN1CC[C@H](O)[C@@H](n2ccc(=O)[nH]c2=O)CC1`, 31.14%.
In the case of `CCOCCCNC(=O)C1(C)CCC(=O)N1Cc1ccccc1F` (centres undefined), the INHIBITION came out at 15.96%.
Then `CSCCC(=O)NCc1cc2n(n1)CCCN(C1CCCCC1)C2`, with -12.95%.
Then `CO[C@@H]1CCC[C@@H](NC(=O)CCCn2cncn2)[C@H]1O`, with -32.51%; and `CC(C)(O)CSCCNC(=O)c1ccc(F)cc1Cl`, with 58.69%.
Then `O=C(c1csnn1)N1CCc2[nH]nc(COc3cccc(Cl)c3)c2C1`, with 47.89%; and `CC(C)C(Sc1ccccc1)C(=O)N(C)Cc1nnc2n1CCC2` (centres undefined), with 64.39%.
For the compound `CCCNC(=O)c1cc2c(nc1O)CCC(C)C2` (centres undefined), the INHIBITION is on record as 44.39%.
To `CCCS(=O)(=O)NC(C)C(=O)NCc1ccc(N2CCCC2)nc1` (centres undefined) belongs -5.15%.
Then `Cc1cc(C)nc(N2CCC(Cn3cc(C(N)=O)cn3)CC2)n1`, with 0.93%.
For the compound `O=C(O)c1cc(NS(=O)(=O)c2cccc(Cl)c2F)ccc1Cl`, the INHIBITION is given as 36.65%.
To `Cc1nc(NCC(O)CN2CCCCCC2)c2c(C)noc2n1` (centres undefined) belongs 30.87%; to `COc1ccc(OCCN2CCC(N3CCNC3=O)CC2)cc1`, 81.79%.
Then `NC(=O)C1CCCN1Cc1cccc(NC(=O)c2cc(Cl)cc(Cl)c2)c1` (centres undefined), with 3.14%; and `COCCCN(C)Cc1nc2c(cnn2C)c(=O)[nH]1`, with -135.87%.
Then `CN(Cc1ccc2nonc2c1)C(=O)CCc1cc2n(n1)CCCNC2`, with -3.87%.
